Assay results published in the supplement of paper PMC3545927.
This is one part of the list. The true hit rate is not given.

B1: HC557 (peptide)
chain: CAMWPLLLLLAGNASASA
B2: HC497 (peptide)
chain: CAQVLPCSFTAGNASASA
B3: HC2075 (peptide)
chain: CAVVCCSMHYAGNASASA
B4: HC1338 (peptide)
chain: CASSTSGITGAGNASASA
B5: HC2165 (peptide)
chain: CAELVTSTWVAGNASASA
B6: HC1600 (peptide)
chain: CALPPIIQRLAGNASASA
B7: FS-1154 (peptide)
chain: CAQYWRDKRLAGNASASA
B8: FS-1137 (peptide)
chain: CALSDRKKRLAGNASASA
B9: FS-351 (peptide)
chain: CALMHRKKRLAGNASASA
B10: FS-729 (peptide)
chain: CATPARKKRLAGNASASA
B11: FS-1528 (peptide)
chain: CAGSLRKKRLAGNASASA
B12: HC2157 (peptide)
chain: CASVVTSTWVAGNASASA
B13: HC1357 (peptide)
chain: CAGEPGDPDLAGNASASA
B14: HC2308 (peptide)
chain: CAWVPCHRPSAGNASASA
B15: HC2392 (peptide)
chain: CAEVPCHRESAGNASASA
B16: HC892 (peptide)
chain: CADFSLDPTFAGNASASA
B17: HC845 (peptide)
chain: CATTGEIPFYAGNASASA
B18: HC1535 (peptide)
chain: CAVQEDAASLAGNASASA
B19: HC296 (peptide)
chain: CALCSALYVGAGNASASA
B20: HC1687 (peptide)
chain: CAMFECSQHLAGNASASA
B21: HC87 (peptide)
chain: CAVVCWSMSYAGNASASA
B22: FS-881 (peptide)
chain: CATPRRQKRLAGNASASA
B23: FS-1162 (peptide)
chain: CARSQRSWRLAGNASASA
B24: FS-3090 (peptide)
chain: CARSPRPRGDAGNASASA
B25: FS-789 (peptide)
chain: CAGSRRPRRDAGNASASA
B26: HC1566 (peptide)
chain: CAPLARAAWEAGNASASA
B27: FS-1045 (peptide)
chain: CAPEPREQRDAGNASASA
B28: FS-556 (peptide)
chain: CAPLARPRRDAGNASASA
B29: FS-472 (peptide)
chain: CAPGPRPRRDAGNASASA
B30: FS-602 (peptide)
chain: CAKHNRPRRDAGNASASA
B31: FS-167 (peptide)
chain: CAGSRRWGRYAGNASASA

Target: furin, P09958
Assay: furin cleavage Z-score vs untreated control; higher = more cleavage, active = 3.5 or more, inactive = 1 or less, 8 variable residues between constant flanks
Outline: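 The cleavage Z-score is the log read count relative to furin-free reactions, lowess-adjusted and scaled by median absolute deviation. Counts came from sequencing DNA released from bead-bound 8-mer peptide–cDNA fusions after digestion with purified furin for 7.5, 15 or 30 min.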
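Also: purified furin at 1:10 enzyme:substrate in 50 mM HEPES pH 7.5.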

Sequence of furin, P09958 (P09958 whole entry): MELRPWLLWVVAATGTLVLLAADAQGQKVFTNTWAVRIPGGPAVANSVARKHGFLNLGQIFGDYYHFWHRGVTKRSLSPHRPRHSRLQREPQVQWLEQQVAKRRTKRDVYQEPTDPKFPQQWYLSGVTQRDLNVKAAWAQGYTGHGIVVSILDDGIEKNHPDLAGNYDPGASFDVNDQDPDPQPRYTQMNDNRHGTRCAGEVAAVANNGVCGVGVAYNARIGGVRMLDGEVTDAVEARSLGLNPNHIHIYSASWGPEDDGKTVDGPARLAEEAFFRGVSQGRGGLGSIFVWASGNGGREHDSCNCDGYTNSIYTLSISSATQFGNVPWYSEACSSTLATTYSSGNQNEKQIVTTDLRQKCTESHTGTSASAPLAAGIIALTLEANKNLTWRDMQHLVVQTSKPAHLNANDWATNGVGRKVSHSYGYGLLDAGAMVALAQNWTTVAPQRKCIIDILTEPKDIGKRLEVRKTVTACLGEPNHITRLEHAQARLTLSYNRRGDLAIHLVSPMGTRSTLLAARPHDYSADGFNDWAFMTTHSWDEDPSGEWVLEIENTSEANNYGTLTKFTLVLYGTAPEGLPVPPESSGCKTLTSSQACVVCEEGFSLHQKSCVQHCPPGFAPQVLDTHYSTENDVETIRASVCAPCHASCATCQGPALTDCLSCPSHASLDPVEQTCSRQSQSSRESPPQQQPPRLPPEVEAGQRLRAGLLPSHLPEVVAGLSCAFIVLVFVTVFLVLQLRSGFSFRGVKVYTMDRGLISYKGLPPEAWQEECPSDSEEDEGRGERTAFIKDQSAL

Sequence	furin cleavage Z-score (7.5 min)	furin cleavage Z-score (15 min)	furin cleavage Z-score (30 min)
B1	0.169 (inactive)	0.292 (inactive)	-0.0686 (inactive)
B2	1.05	-1.13 (inactive)	0.347 (inactive)
B3	-0.613 (inactive)	1.54	1.45
B4	-0.675 (inactive)	-0.0853 (inactive)	-0.923 (inactive)
B5	1.19	-1.53 (inactive)	0.617 (inactive)
B6	-1.17 (inactive)	-0.382 (inactive)	-0.2 (inactive)
B7	0.77 (inactive)	0.402 (inactive)	0.0823 (inactive)
B8	4.97 (active)	5.99 (active)	4.87 (active)
B9	8.68 (active)	11 (active)	9.08 (active)
B10	7.39 (active)	8.85 (active)	8.77 (active)
B11	8.24 (active)	9.41 (active)	8.69 (active)
B12	1.21	-0.109 (inactive)	0.831 (inactive)
B13	-1.27 (inactive)	-0.0644 (inactive)	0.75 (inactive)
B14	-0.717 (inactive)	2.59	0.688 (inactive)
B15	0.318 (inactive)	1.09	0.395 (inactive)
B16	0.169 (inactive)	-0.616 (inactive)	-1.12 (inactive)

Sequence	furin cleavage Z-score (7.5 min)	furin cleavage Z-score (15 min)	furin cleavage Z-score (30 min)
B17	-1.32 (inactive)	-1.97 (inactive)	0.0887 (inactive)
B18	-1.62 (inactive)	-0.428 (inactive)	-0.272 (inactive)
B19	-0.409 (inactive)	-0.564 (inactive)	0.88 (inactive)
B20	-0.00522 (inactive)	-0.149 (inactive)	-0.982 (inactive)
B21	-0.794 (inactive)	-0.454 (inactive)	-0.791 (inactive)
B22	9.61 (active)	11.3 (active)	9.49 (active)
B23	-0.897 (inactive)	-0.415 (inactive)	-1.15 (inactive)
B24	0.374 (inactive)	-0.595 (inactive)	0.318 (inactive)
B25	13.1 (active)	13 (active)	10.2 (active)
B26	0.967 (inactive)	1.75	0.234 (inactive)
B27	-0.201 (inactive)	-0.175 (inactive)	-0.45 (inactive)
B28	9.88 (active)	7.62 (active)	6.73 (active)
B29	14.1 (active)	15 (active)	10.8 (active)
B30	12.5 (active)	11.7 (active)	9.21 (active)
B31	-0.565 (inactive)	1.19	2.01
